Counter-ions that a name gives are not always drawn.
Test system: HL-1
Test: relative cell viability (CellTiter-Glo) vs DMSO control (% of DMSO control); higher = more viable cells
Method in brief: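 Plating of HL-1 mouse atrial cardiomyocytes at 1000 cells per well in 384-well plates was done together with compounds at 40, 200, 1000 or 5000 nM in 0.01% DMSO. A day later the cells faced 48 h of 1% O2 and then 24 h of reoxygenation, or matching normoxia. Viability was measured via CellTiter-Glo luminescence and set relative to vehicle-treated control cells.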

[1] = oxygen condition: hypoxia 48 h (1% O2) + reoxygenation 24 h, 40 nM
[2] = oxygen condition: hypoxia 48 h (1% O2) + reoxygenation 24 h, 200 nM
[3] = oxygen condition: hypoxia 48 h (1% O2) + reoxygenation 24 h, 1000 nM
[4] = oxygen condition: hypoxia 48 h (1% O2) + reoxygenation 24 h, 5000 nM
[5] = oxygen condition: normoxia 72 h, 40 nM
[6] = oxygen condition: normoxia 72 h, 200 nM
[7] = oxygen condition: normoxia 72 h, 1000 nM
[8] = oxygen condition: normoxia 72 h, 5000 nM

SMILES	relative cell viability [1]	relative cell viability [2]	relative cell viability [3]	relative cell viability [4]	relative cell viability [5]	relative cell viability [6]	relative cell viability [7]	relative cell viability [8]
C[C@]12CCC(=O)C=C1[C@@H]1C[C@@H]1[C@H]1[C@@H]3[C@@H]4C[C@@H]4[C@@]4(CCC(=O)O4)[C@@]3(C)CC[C@@H]12 [Drospirenone]	104	104	109	105	103	112	100	104
O=C(O)C[C@H](O)C[C@H](O)/C=C/c1c(C2CC2)nc2ccccc2c1-c1ccc(F)cc1 [Pitavastatin calcium]	109	109	85.5	7.03	117	109	88.9	4.53
C[C@@H](O[C@H]1OCCN(Cc2nn(P(=O)(O)O)c(=O)[nH]2)[C@H]1c1ccc(F)cc1)c1cc(C(F)(F)F)cc(C(F)(F)F)c1 [Fosaprepitant dimeglumine]	104	105	119	108	113	129	130	105
CC1=NN(c2ccc(C)c(C)c2)C(=O)/C1=N\Nc1cccc(-c2cccc(C(=O)O)c2)c1O [Eltrombopag]	105	86	109	107	106	112	111	108
CNCCC(Oc1ccc(C(F)(F)F)cc1)c1ccccc1 (stereo not given) [Fluoxetine  HCl]	103	109	114	110	104	114	106	114
Cc1onc(-c2ccccc2Cl)c1C(=O)N[C@@H]1C(=O)N2[C@@H]1SC(C)(C)[C@@H]2C(=O)O [Cloxacillin sodium]	96	106	106	107	101	102	102	100
Nc1ncn([C@H]2C[C@H](O)[C@@H](CO)O2)c(=O)n1 [Decitabine]	103	104	94.1	65.4	101	104	91.2	58.2
CCCCN1CCCCC1C(=O)Nc1c(C)cccc1C (stereo not given) [Bupivacaine hydrochloride]	107	105	102	104	105	105	106	102
O=C(CCNNC(=O)c1ccncc1)NCc1ccccc1 [Nialamide]	107	109	108	113	96.2	105	104	138
CC(C)NC[C@H](O)COc1ccc(CCOCC2CC2)cc1 [Levobetaxolol HCl]	110	102	107	115	105	106	108	115
O=C(Nc1c(Cl)cncc1Cl)c1ccc(OC(F)F)c(OCC2CC2)c1 [Roflumilast]	101	82.1	92.9	99	90.6	84.6	93.7	93.6
CCCN[C@H]1CCc2nc(N)sc2C1 [Pramipexole dihydrochloride monohydrate]	103	98.2	99.8	107	99	105	101	110
Nc1nc(CC(=O)Nc2ccc(CCNC[C@H](O)c3ccccc3)cc2)cs1 [Mirabegron]	112	110	111	112	103	104	113	129
CN(C)CCOC(C)(c1ccccc1)c1ccccn1 (stereo not given) [Doxylamine Succinate]	111	104	105	109	107	112	117	123
CCCCOc1cc(C(=O)NCCN(CC)CC)c2ccccc2n1 [Dibucaine HCL]	103	107	108	118	109	110	109	118
O=C(O)c1ccc(NC(=O)[C@H](Cc2ccc(O)cc2)NC(=O)c2ccccc2)cc1 [Bentiromide]	104	104	101	102	103	106	99.5	111
C[C@]12CC[C@@H]3c4ccc(O)cc4CC[C@H]3[C@@H]1CCC2=O [Estrone]	102	107	107	109	102	105	107	115
Nc1cc(N2CCCCC2)nc(N)[n+]1[O-] [Minoxidil]	108	106	118	113	114	109	112	111

SMILES	relative cell viability [1]	relative cell viability [2]	relative cell viability [3]	relative cell viability [4]	relative cell viability [5]	relative cell viability [6]	relative cell viability [7]	relative cell viability [8]
CN1CCN2c3ccccc3Cc3ccccc3C2C1 (stereo not given) [Mianserin hydrochloride]	74.7	97.7	84	107	63.6	92.5	98.1	111
O=c1[nH]cc(F)c(=O)[nH]1 [Adrucil]	110	94.1	52.9	18.6	96.6	81.2	42.9	15.4
COc1ccc2[nH]c([S+]([O-])Cc3ncc(C)c(OC)c3C)nc2c1 (stereo not given) [Omeprazole]	101	99.7	107	110	104	103	103	105
CC(Oc1c(Cl)cccc1Cl)C1=NCCN1 (stereo not given) [Lofexidine  HCl]	99.4	101	99.6	118	98.3	103	89.6	108
CCOC(=O)C1=C[C@@H](OC(CC)CC)[C@H](NC(C)=O)[C@@H](N)C1 [Oseltamivir phosphate]	94.9	99.4	99.5	111	103	101	105	111
O=C1c2ccccc2C(=O)C1c1ccccc1 [Phenindione]	97	105	95.1	113	108	107	102	108
CC1=C(CC(=O)O)c2cc(F)ccc2/C1=C\c1ccc([S+](C)[O-])cc1 (stereo not given) [Sulindac]	104	105	106	61.2	103	101	108	113
COC(=O)C1=C(C)NC(C)=C(C(=O)OCC(C)C)C1c1ccccc1[N+](=O)[O-] (stereo not given) [Nisoldipine]	106	104	107	110	99.2	110	116	111
CCCC(=O)[O-].[Na+] [Sodium butyrate]	103	101	99.4	107	98.7	99.2	105	107
COc1ccc(CN(CCN(C)C)c2ccccn2)cc1 [Pyrilamine Maleate]	102	99.1	101	112	99.5	106	99.9	124
CCC(C)(C)C(=O)O[C@H]1C[C@@H](C)C=C2C=C[C@H](C)[C@H](CC[C@@H]3C[C@@H](O)CC(=O)O3)[C@H]21 [Simvastatin]	109	108	99.2	3.87	111	103	50.4	2.69
Cc1cn(-c2cc(NC(=O)c3ccc(C)c(Nc4nccc(-c5cccnc5)n4)c3)cc(C(F)(F)F)c2)cn1 [Nilotinib]	101	81.4	107	111	105	104	104	108
Cc1c(-c2ccc(O)cc2)n(Cc2ccc(OCCN3CCCCCC3)cc2)c2ccc(O)cc12 [Bazedoxifene HCl]	107	99.8	101	84.1	98.6	97.9	105	45.6
COc1ccc(Cl)cc1C(=O)NCCc1ccc(S(=O)(=O)NC(=O)NC2CCCCC2)cc1 [Glyburide]	103	106	103	104	103	103	108	109
CCCCc1oc2ccc(NS(C)(=O)=O)cc2c1C(=O)c1ccc(OCCCN(CCCC)CCCC)cc1 [Dronedarone HCl]	99.9	99.6	102	105	99.8	110	102	95
C=C[C@H]1CN2CC[C@H]1C[C@H]2[C@H](O)c1ccnc2ccc(OC)cc12 [Quinine hydrochloride dihydrate]	103	104	102	104	102	101	103	111
CCCCN(CCCC)CCCOC(=O)c1ccc(N)cc1 [Butacaine]	103	101	106	106	103	92.7	102	104

Source: the supplement of paper PMC8371130
